Measurements taken from PubChem BioAssay (NCATS).
Inconclusive results are not listed. Where a call stands in place of a potency, no number is given. A number with no mark means an inactive call. Activity calls are given as the source filed them. Calls follow the shape of the dose curve; as a rule, active = well fitted inhibition curve with a large enough effect; inconclusive = small, poorly fitted or top-dose-only effect; inactive = flat fitted curve, though single readings scatter.

Tests used:
[1] = target: Glutathione peroxidase 1 (Homo sapiens) (UniProt P07203); experiment: Primary qHTS Assay for Inhibitors of Recombinant Selenoprotein Glutathione Peroxidase 1 (GPX1) (AID 1845191); also: nearly all actives have a fitted effect of over 65% in size; also: potency is read from the fitted curve at half-maximal effect
Chain of Glutathione peroxidase 1 (Homo sapiens) (P07203 whole entry, looked up): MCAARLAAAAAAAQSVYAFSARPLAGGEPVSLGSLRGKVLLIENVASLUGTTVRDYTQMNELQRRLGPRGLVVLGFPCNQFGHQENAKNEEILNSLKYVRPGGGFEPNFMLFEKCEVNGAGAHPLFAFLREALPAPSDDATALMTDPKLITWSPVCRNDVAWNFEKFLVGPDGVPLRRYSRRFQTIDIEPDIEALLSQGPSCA
Method in brief: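 GR-coupled readout: NADPH consumption tracked by fluorescence, ex 340/em 450 nm, at t=0 and after 15 min at RT. Final mix 10 nM GPX1, 1 mM GSH, 0.5 mM CHP, 0.5 mM NADPH, 100 nM GR, 0.01% BSA, following 30 min enzyme–compound preincubation.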

[2] = target: Phospholipid hydroperoxide glutathione peroxidase GPX4 (Homo sapiens) (UniProt P36969); experiment: Primary qHTS Assay for Inhibitors of Recombinant Selenoprotein Glutathione Peroxidase 4 (GPX4) (AID 1845192); also: nearly all actives have a fitted effect of over 65% in size
Chain of Phospholipid hydroperoxide glutathione peroxidase GPX4 (Homo sapiens) (P36969 whole entry, looked up): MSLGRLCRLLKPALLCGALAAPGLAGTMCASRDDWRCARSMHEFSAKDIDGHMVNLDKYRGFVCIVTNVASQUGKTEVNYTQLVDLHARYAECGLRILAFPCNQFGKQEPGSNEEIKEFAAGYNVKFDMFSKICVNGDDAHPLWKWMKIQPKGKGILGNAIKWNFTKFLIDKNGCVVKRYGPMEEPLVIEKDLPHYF
Method in brief: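 Steps: GPX4 plus compound, 30 min RT; add GR/GSH/NADPH master mix; start with cumene hydroperoxide; read 340/450 nm fluorescence at 0 and 15 min. Finals were 200 nM GPX4, 1 mM GSH, 0.5 mM CHP, 0.5 mM NADPH, 100 nM GR.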

[3] = qHTS profiling for inhibitors of Plasmodium falciparum proliferation (AID 504749); also: nearly all actives have a fitted effect of over 60% in size; also: potency is read from the fitted curve at half-maximal effect; conditions: P. falciparum in erythrocytes, SYBR Green DNA, 72 h
Method in brief: (§1)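 Each compound contacts P. falciparum-infected red blood cells for 72 h at 37 C; lysis buffer (Tris, EDTA, saponin, Triton X, SYBR Green I) is added and fluorescence measured next morning; values normalized to controls.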

3D7 = experiment: as above; conditions: P. falciparum in erythrocytes, SYBR Green DNA, 72 h; series mostly up to 28.7 µM
Method in brief: as §1

7G8 = experiment: as above; conditions: P. falciparum in erythrocytes, SYBR Green DNA, 72 h; series mostly up to 28.7 µM
Method in brief: as §1

AA1029 = experiment: as above; conditions: P. falciparum in erythrocytes, SYBR Green DNA, 72 h; series mostly up to 28.7 µM
Method in brief: as §1

[4] = at 28.7 µM (top of the series), parasite line B
[5] = at 28.7 µM (top of the series), parasite line A
[6] = at 12.8 µM (top of the series), parasite line A
[7] = at 12.8 µM (top of the series), parasite line B

## CC(=O)OC[C@H]1O[C@@](COC(C)=O)(O[C@H]2O[C@H](COC(C)=O)[C@@H](OC(C)=O)[C@H](OC(C)=O)[C@H]2OC(C)=O)[C@@H](OC(C)=O)[C@@H]1OC(C)=O
[1]
  Potency: inactive
[2]
  Potency: inactive
[3]; [4]
  activity, negative = inhibition: 21.3%
3D7
  Potency: inactive
7G8
  Potency: inactive
AA1029
  Potency: inactive

## COc1nccnc1NS(=O)(=O)c1ccc(N)cc1
[1]
  Potency: inactive
[2]
  Potency: inactive
[3]; [5]
  activity, negative = inhibition: 0.889%
[3]; [4]
  activity, negative = inhibition: -0.327%
7G8
  Potency: inactive
AA1029
  Potency: inactive

## NS(=O)(=O)c1cc2c(cc1C(F)(F)F)NCNS2(=O)=O
[1]
  Potency: inactive
[2]
  Potency: inactive
[3]; [6]
  activity, negative = inhibition: 2.71%
[3]; [7]
  activity, negative = inhibition: 5.88%
3D7
  Potency: inactive
7G8
  Potency: inactive
AA1029
  Potency: inactive

## CC(C)=CCC/C(C)=C/CO
[1]
  Potency: inactive
[2]
  Potency: inactive
[3]; [5]
  activity, negative = inhibition: -3.97%
3D7
  Potency: inactive
7G8
  Potency: inactive
AA1029
  Potency: inactive

## CCCCC1(COC(=O)CCC(=O)O)C(=O)N(c2ccccc2)N(c2ccccc2)C1=O
[1]
  Potency: inactive
[2]
  Potency: inactive
[3]; [6]
  activity, negative = inhibition: 7.36%
[3]; [7]
  activity, negative = inhibition: 2.05%
3D7
  Potency: inactive
7G8
  Potency: inactive
AA1029
  Potency: inactive

## NCc1ccc(S(N)(=O)=O)cc1
[1]
  Potency: inactive
[2]
  Potency: inactive
[3]; [6]
  activity, negative = inhibition: 6.73%
[3]; [7]
  activity, negative = inhibition: 11%
3D7
  Potency: inactive
AA1029
  Potency: inactive

## CC(=O)N(CC(O)CO)c1c(I)c(C(=O)NCC(O)CO)c(I)c(C(=O)NCC(O)CO)c1I (stereo not given)
[1]
  Potency: inactive
[2]
  Potency: inactive
[3]; [5]
  activity, negative = inhibition: 7.48%
[3]; [4]
  activity, negative = inhibition: 5.34%
3D7
  Potency: inactive
7G8
  Potency: 11200 nM (active)
AA1029
  Potency: inactive

## CCCC(O)C(CC)CO (stereo not given)
[1]
  Potency: inactive
[2]
  Potency: inactive
[3]; [5]
  activity, negative = inhibition: 12.2%
[3]; [4]
  activity, negative = inhibition: 6.77%
3D7
  Potency: inactive
7G8
  Potency: inactive
AA1029
  Potency: inactive

## O=C(O)CCCCC1CCSS1 (stereo not given)
[1]
  Potency: 11400 nM (active)
[2]
  Potency: inactive
[3]; [5]
  activity, negative = inhibition: 5.2%
[3]; [4]
  activity, negative = inhibition: 12.3%
3D7
  Potency: inactive
AA1029
  Potency: inactive

## CCCCCCCCCCOc1cc2c(=O)c(C(=O)OCC)c[nH]c2cc1OCC
[1]
  activity, negative = inhibition: -3.55% [at 4.49 µM]
[3]; parasite line A
  Potency: 0.9 nM (active)
[3]; parasite line B
  Potency: 2.2 nM (active)
3D7
  Potency: 2.2 nM (active)
7G8
  Potency: 2.8 nM (active)
AA1029
  Potency: 2.5 nM (active)

## CCCCCCCCCCC(CO)CCCCCCCC (stereo not given)
[1]
  Potency: inactive
[2]
  Potency: inactive
[3]; [5]
  activity, negative = inhibition: -1.63%
[3]; [4]
  activity, negative = inhibition: 6.03%
3D7
  Potency: inactive
AA1029
  Potency: inactive
